Screening results as filed in PubChem.
Rows were chosen to be rich in hits. Some 4.1% of all compounds tested hit in one or more screens of this group.
Anthrax LF prot – Bacillus anthracis LF protease inhibitors, primary screen, biochemical, multiplex microsphere, MLPCN library. Lethal factor (Bacillus anthracis), P15917. multiplex microsphere protease cleavage assay. inhibition, % at 10 µM. 360,000 tested, 0.12% active; also: plate controls were buffer without enzyme for full effect and enzyme alone for no effect
BoNT-A LC inh2 – BoNT/A light chain protease inhibitors, primary screen, biochemical, flow cytometry, MLPCN library. inhibition, % at 10 µM. multiplex microsphere protease substrate cleavage. 360,000 tested, 0.17% active. AID 588499, 2011; also: plate controls were buffer without enzyme for full effect and enzyme alone for no effect
BoNT-F LC inh – BoNT/F light chain protease inhibitors, primary screen, biochemical, flow cytometry, MLPCN library. Botulinum neurotoxin type F light chain protease (Clostridium botulinum). Multiplex microsphere protease cleavage assay. inhibition, % at 10 µM. 360,000 tested, 0.22% active. AID 588497, 2011; in the data active = inhibition above about 35%, passing the limit was not always enough; inconclusive = no clear call, values can overlap the other calls; also: plate controls were buffer without enzyme for full effect and enzyme alone for no effect
MazF activator – activators of E. coli MazEF toxin-antitoxin RNase, primary screen, biochemical, fluorescence, uHTS; activation, % at 20 µM; Endoribonuclease toxin MazF (Escherichia coli (strain K12)), P0AE70; 350,000 tested, 0.32% active; FAM/BHQ RNA-DNA oligo cleavage fluorescence, 5 h; AID 504720, 2011; in the data active = activation above about 50%
Target sequence (P0AE70 whole entry, looked up): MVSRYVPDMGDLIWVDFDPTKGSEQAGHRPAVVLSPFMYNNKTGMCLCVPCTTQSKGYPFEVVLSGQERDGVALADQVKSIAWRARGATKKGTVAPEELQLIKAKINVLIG
Autofluor counter – compound fluorescence in toxin protease inhibitor counterscreen; compound autofluorescence counterscreen, microsphere flow cytometry; active compounds read high; fluorescence intensity (test concentration not listed); 360,000 tested, 3.1% active; in the data active = fluorescence intensity above about 16000; inconclusive = no clear call, values can overlap the other calls
DUSP3 inh – VHR1 phosphatase inhibitors, primary screen, biochemical, absorbance, uHTS; Dual specificity protein phosphatase 3 (Homo sapiens), P51452; recombinant VHR phosphatase, pNPP absorbance; inhibition, % at 13.3 µM; 290,000 tested, 0.52% active; AID 1654, 2009; in the data active = inhibition above about 50%
Target sequence (P51452 whole entry, looked up): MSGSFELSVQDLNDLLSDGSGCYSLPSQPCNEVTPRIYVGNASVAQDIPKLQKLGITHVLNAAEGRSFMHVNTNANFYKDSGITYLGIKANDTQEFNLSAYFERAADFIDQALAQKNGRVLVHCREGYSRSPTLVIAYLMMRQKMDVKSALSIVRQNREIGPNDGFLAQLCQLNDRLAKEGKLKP
* hit, by the source's call; ? = inconclusive; / = no result given; ! = not confirmed by another sample. Rule as the data show it, unless noted: active = inhibition above about 30%; inconclusive = no clear call, values can overlap the other calls; inactive = below that.

SMILES | Anthrax LF prot | BoNT-A LC inh2 | BoNT-F LC inh | MazF activator | Autofluor counter | DUSP3 inh
CCCCC[C@@H](C)N1C[C@H](COCc2ccccc2)Oc2cc(N3CCC[C@H]3COC)ccc2S1(=O)=O | -7.4 | 0.3 | 3.8 | / | 4221 | /
CCOC(=O)C1C(=O)C=C(c2ccc(C)cc2)CC1c1ccccc1 (configuration not stated) | -2.1 | -0.9 | -3.7 | -0.2 | 4728 | 1.4
O=C(Nc1ccc(F)c(Cl)c1)c1cc(C2CCCN(S(=O)(=O)c3cccc4cccnc34)C2)on1 (configuration not stated) | -4.9 | 0.3 | -1.9 | / | 3392 | /
C=CCCCOc1ccc(C(=O)O)cc1 | -1.9 | -2.6 | -2.1 | -3.5 | 21372* | 8.3
Cc1nn(C)c(C)c1C1C(C#N)=C(N)Oc2n[nH]c(C)c21 (configuration not stated) | -5.9 | 1.4 | 11.5 | -3.5 | 10415 | -1.5
COCCNc1nc(C(C)(C)C)nc2c1nnn2Cc1ccccc1Cl | -0.6 | -2.1 | -12.2 | -5.0 | 12170 | 2.4
O=C(Cc1ccccc1)N1CCC(c2nc(-c3ccc(F)cc3)no2)CC1 | -10.5 | 9.5 | 11.7 | -2.0 | 16726* | 4.9
Cc1cc(C(=O)COc2ccc(Br)cc2F)c(C)n1CC1CCCO1 (configuration not stated) | 1.8 | -0.3 | -8.0 | 2.7 | 4058 | /
CC1CCc2c(sc(N)c2C(N)=O)C1 (configuration not stated) | 1.1 | -3.4 | -4.4 | -5.2 | 17162* | 16.2
Cn1ccc2c(N3CCCCC3)cc3c(c21)C1CCC3C1 (configuration not stated) | -5.0 | 0.0 | -15.8 | / | 6044 | /
COc1ccc(-c2cn3cccnc3n2)cc1NC(=O)CC(C)C | -1.8 | 0.5 | -0.2 | 5.1 | 7719 | 38.0
O=C(c1ccc(CS(=O)(=O)Cc2ccc(Cl)cc2)o1)N1CCCC1 | -5.1 | 1.0 | 0.6 | -0.1 | 23181* | 7.6
CCC(CC)c1nnc(NC(=O)Cc2c[nH]c3ccccc23)s1 | 0.4 | -0.4 | 1.1 | 4.0 | 4112 | /
Cc1ccc(NC(C)c2cc(Cl)ccc2O)cc1 (configuration not stated) | -3.5 | ? | -0.8 | 7.4 | 21916* | -17.1
O=C(COc1ccc(S(=O)(=O)N2CCCC2)cc1)NCc1cccnc1 | 10.8 | 1.9 | 4.7 | 5.9 | 3486 | 14.1
O=C(c1ccc(Cl)cc1)N1CCC2(CC1)OCCO2 | 3.7 | -1.2 | 24.3 | 6.1 | 3627 | 10.7
CS(=O)(=O)N1CCc2ccc(NC(=O)C3CCCO3)cc2C1 (configuration not stated) | -2.2 | -0.3 | 4.0 | 6.3 | 6379 | -11.6
O=C(Nc1nc2cc3c(cc2s1)OCCO3)c1ccc([N+](=O)[O-])o1 | -3.6 | -0.3 | -0.9 | 5.0 | 5860 | -4.0
CSc1ccc(/C=N/n2c(C)cc(C)cc2=O)cc1 | 0.1 | ? | -4.6 | 4.0 | 23602* | 14.7
O=C(C1CC1)N1N=C(c2ccccc2)CC1(O)C(F)(F)C(F)(F)F (configuration not stated) | -5.8 | 1.3 | ? | 9.0 | 3857 | 0.1
CC1=C(C(=O)N2CCOCC2)CC(CC(=O)NC2CCCCC2)C(=O)N1CCCN1CCCC1=O (configuration not stated) | 3.2 | -0.2 | -1.0 | 8.4 | 3615 | /
O=C(Nc1ccnn1C1CCN(C/C=C/c2ccccc2)CC1)c1ccccc1Cl | -55.8 | -239.6 | -410.6 | -6.4 | 56855* | 3.6
CCCn1c(SCC(=O)Nc2cc(C)on2)nc2c1c(=O)n(C)c(=O)n2C | -3.6 | 0.2 | 3.2 | -3.8 | 22114* | /
OCCC1CN(Cc2cccn2-c2ccccn2)CCN1C1CCCC1 (configuration not stated) | -1.5 | 0.8 | -2.2 | 14.6 | 3963 | 13.4
CCCNC1(C(N)=O)CCN(Cc2ccccc2)CC1 | -6.3 | 0.3 | 4.8 | 5.0 | 3214 | /
SMILES | Anthrax LF prot | BoNT-A LC inh2 | BoNT-F LC inh | MazF activator | Autofluor counter | DUSP3 inh
Cc1cccc(/C=N/NC(=O)c2cc(Br)ccc2OCc2ccccc2)n1 | -8.6 | -6.6 | -25.2 | 125.2* | 4236 | 18.5
N#Cc1ccc(OCC(=O)Nc2cc(S(=O)(=O)N3CCOCC3)ccc2N2CCCC2)cc1 | / | / | / | -0.6 | / | /
COc1ccc(-c2ccc(=O)[nH]n2)cc1 | -2.7 | -1.2 | -2.5 | 3.9 | 20511* | 7.6
COc1cc(OC)c(OC)cc1CNCCNC(=O)c1nonc1N | 0.6 | -1.5 | -2.7 | -3.7 | 24547* | 15.3
COc1cc(C(C)=O)ccc1OCC(=O)N1CCCC1c1ccc2c(c1)OCCCO2 (configuration not stated) | 0.7 | -0.3 | 0.4 | 4.0 | 3734 | /
COc1ccc(O)c(C2=Nc3ccccc3N=C(c3ccccc3)C2)c1 | 0.4 | -0.4 | -3.6 | -0.7 | 4979 | 11.2
C/C(N)=C(/C#N)C(=O)CSc1nnc(Nc2cccc(C)c2)s1 | -0.2 | -0.2 | -0.4 | -13.5 | 17498*! | 26.3
O=C1CCCc2c1[nH]c1ccc(CN3CCCCC3)cc21 | -1.6 | 0.3 | -1.7 | -4.3 | 23077* | -17.2
CCc1c(C)sc(NC(=O)c2ccco2)c1C(=O)N1CCCCC1 | 0.1 | 1.5 | 0.7 | 4.6 | 22698* | 1.4
Cc1cc(=O)oc2cc(OCC3CC(c4ccc(Br)cc4)=NO3)ccc12 (configuration not stated) | -1.5 | 2.0 | 2.3 | -12.0 | 19620* | 33.8
CCCNC(=O)Cn1cnc2sc(C(=O)N3CCN(c4ccc(F)cc4)CC3)c(C)c2c1=O | -1.1 | 0.1 | 1.1 | -1.4 | 20571* | -4.1
Cc1cc(-n2c(=O)c(C#N)cc3c(=O)n4cccc(C)c4nc32)no1 | -3.8 | 2.2 | 5.2 | 4.2 | 21724* | -9.6
COc1ccc(NC(=S)N2CCN(S(=O)(=O)c3ccccc3)CC2)cc1OC | 3.1 | -2.5 | -0.4 | 2.8 | 6287 | 18.7
Cc1nnc(SCC(=O)N2c3ccccc3Sc3ccccc32)n1N | -1.2 | -0.3 | 5.6 | -4.1 | 11316 | 3.5
Cc1c(NC(=O)CSc2nnnn2-c2ccc(O)cc2)c(=O)n(-c2ccccc2)n1C | -1.9 | ? | -3.5 | 1.2 | 23720* | 23.4
CC(C)(C)OC(=O)N(Cc1ccccc1)Cc1cccc(OCc2cccc(NC(=O)c3ccccc3)c2)c1 | -4.5 | 0.2 | -2.7 | -7.4 | 3704 | /
CC1CN(c2cc3nccnc3cc2F)CC(C)O1 (configuration not stated) | 0.6 | ? | 1.3 | 5.4 | 16271* | -2.0
CC1CCN(C(=O)CSc2nnc(CN3CCOCC3)n2-c2ccccc2)CC1 | 0.1 | -3.1 | -3.8 | -3.9 | 21833* | -13.3
Cc1ccc(CC2C(=O)N(C)C(=O)N(C)C2=O)s1 | -1.1 | ? | -3.5 | -0.1 | 21258* | 9.6
O=C(c1cc(-c2cccs2)on1)N1CCOCC1 | -0.5 | -2.4 | -6.1 | -0.2 | 21693* | 20.0
